Measurements: publication PMC7862700, “An all-to-all approach to the identification of sequence-specific readers for epigenetic DNA modifications on cytosine”

Tests used:
Assay in all cases: DAPPL (digital affinity profiling via proximity ligation, sequencing); 10 mM Tris-HCl pH 7.5, 50 mM NaCl, 1 mM DTT, 4% glycerol, room temperature, 30 min; GST-TFs on glutathione beads, 16-mer random dsDNA library, 0.1% formaldehyde crosslink after washing; high values mean tight binding
FLI1 = biological target: T1, FLI1 (Homo sapiens, UniProt Q01543 1-452); conditions: protein: recombinant; tags: N-terminal GST; dsDNA, one strand shown
T1 sequence: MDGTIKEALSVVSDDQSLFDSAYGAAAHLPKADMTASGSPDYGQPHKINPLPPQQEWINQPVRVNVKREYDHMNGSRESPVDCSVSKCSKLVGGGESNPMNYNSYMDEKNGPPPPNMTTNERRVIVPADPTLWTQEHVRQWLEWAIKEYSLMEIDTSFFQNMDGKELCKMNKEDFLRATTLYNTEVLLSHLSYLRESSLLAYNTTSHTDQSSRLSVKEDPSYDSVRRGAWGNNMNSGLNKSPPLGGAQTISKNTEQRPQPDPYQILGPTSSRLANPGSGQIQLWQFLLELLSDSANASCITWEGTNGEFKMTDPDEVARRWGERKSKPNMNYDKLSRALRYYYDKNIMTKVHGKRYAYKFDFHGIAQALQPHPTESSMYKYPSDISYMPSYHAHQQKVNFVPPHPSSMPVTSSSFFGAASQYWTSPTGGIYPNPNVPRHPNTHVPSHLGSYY
In short: (§1)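 The binding signal reported is, for every hexamer, its read frequency for a factor over its read frequency for the tag-only sample. Reads came from pools of yeast-expressed, GST-fused human transcription factors on glutathione beads, barcoded with DNA and mixed with that sample, which were incubated with 200 nmole of a random double-stranded 16-mer DNA library in Tris/NaCl/DTT/glycerol buffer at room temperature for 30 min. After washing, the pools were crosslinked with 0.1% formaldehyde, proximity-ligated with BsaI/T4 ligase for 1 h at 37 °C, PCR-amplified and sequenced on an Illumina NextSeq500.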

ELK1 = biological target: T2, ELK1 (Homo sapiens, UniProt P19419 1-428); conditions: protein: recombinant; tags: N-terminal GST; dsDNA, one strand shown
T2 sequence: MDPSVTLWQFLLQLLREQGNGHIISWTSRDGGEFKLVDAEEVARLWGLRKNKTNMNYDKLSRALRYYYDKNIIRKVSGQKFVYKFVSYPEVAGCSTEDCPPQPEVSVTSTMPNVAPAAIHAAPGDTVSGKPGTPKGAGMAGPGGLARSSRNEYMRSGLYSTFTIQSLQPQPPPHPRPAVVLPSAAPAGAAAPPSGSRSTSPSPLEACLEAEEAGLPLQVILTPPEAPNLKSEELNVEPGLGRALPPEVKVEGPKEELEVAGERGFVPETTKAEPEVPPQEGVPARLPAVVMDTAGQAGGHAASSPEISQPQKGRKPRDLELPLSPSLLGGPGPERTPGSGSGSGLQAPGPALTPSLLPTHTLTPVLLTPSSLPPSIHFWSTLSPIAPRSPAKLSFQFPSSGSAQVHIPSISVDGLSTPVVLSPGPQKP
In short: as §1

GABPA = biological target: T3, GABPA (Homo sapiens, UniProt Q06546 1-454); conditions: protein: recombinant; tags: N-terminal GST; dsDNA, one strand shown
T3 sequence: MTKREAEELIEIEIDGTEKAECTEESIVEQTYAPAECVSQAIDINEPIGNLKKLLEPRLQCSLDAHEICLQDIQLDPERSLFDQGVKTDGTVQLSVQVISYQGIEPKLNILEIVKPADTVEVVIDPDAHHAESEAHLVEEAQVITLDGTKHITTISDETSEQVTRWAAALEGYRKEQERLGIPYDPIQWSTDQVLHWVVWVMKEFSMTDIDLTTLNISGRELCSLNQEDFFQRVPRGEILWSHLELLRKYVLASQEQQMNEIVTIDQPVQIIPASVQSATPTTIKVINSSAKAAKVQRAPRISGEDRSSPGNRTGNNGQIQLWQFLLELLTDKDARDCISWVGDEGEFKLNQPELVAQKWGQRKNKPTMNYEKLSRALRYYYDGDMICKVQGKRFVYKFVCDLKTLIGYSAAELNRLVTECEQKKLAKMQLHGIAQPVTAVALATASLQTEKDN
In short: as §1

ERG = biological target: T4, ERG (Homo sapiens, UniProt P11308 1-479); conditions: protein: recombinant; tags: N-terminal GST; dsDNA, one strand shown
T4 sequence: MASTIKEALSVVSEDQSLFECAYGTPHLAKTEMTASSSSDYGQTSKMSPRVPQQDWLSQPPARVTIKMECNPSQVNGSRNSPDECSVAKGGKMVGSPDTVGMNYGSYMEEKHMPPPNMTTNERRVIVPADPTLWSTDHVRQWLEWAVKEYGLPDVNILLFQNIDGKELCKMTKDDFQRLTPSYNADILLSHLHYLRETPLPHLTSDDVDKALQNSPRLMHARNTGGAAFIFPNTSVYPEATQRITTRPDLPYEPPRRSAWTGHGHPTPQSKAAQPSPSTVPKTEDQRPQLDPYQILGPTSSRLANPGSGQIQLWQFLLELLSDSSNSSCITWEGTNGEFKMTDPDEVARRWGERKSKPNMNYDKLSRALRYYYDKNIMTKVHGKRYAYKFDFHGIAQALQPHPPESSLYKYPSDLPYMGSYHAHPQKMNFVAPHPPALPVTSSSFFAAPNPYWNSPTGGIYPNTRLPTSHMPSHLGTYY
In short: as §1

ELF1 = ELF1 (Homo sapiens, UniProt P32519 1-619); conditions: protein: recombinant; tags: N-terminal GST; dsDNA, one strand shown
Sequence of ELF1 (P32519 whole entry): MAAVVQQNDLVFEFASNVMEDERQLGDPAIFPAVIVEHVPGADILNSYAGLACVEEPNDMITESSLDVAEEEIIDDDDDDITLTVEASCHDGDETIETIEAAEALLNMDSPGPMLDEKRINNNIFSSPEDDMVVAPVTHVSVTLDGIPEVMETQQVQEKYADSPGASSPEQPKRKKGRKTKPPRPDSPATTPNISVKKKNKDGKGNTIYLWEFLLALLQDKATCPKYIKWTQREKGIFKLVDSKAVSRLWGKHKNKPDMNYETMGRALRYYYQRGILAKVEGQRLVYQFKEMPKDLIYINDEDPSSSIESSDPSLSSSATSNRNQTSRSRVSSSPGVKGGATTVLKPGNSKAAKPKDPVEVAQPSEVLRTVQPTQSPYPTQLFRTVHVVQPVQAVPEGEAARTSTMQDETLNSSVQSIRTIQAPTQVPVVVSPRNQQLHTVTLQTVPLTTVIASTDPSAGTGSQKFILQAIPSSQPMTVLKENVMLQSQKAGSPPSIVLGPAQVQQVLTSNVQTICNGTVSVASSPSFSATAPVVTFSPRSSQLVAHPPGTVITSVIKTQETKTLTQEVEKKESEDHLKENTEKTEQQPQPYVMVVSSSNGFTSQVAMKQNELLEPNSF
In short: as §1

EHF = biological target: T5, EHF (Homo sapiens, UniProt Q9NZC4 1-300); conditions: protein: recombinant; tags: N-terminal GST; dsDNA, one strand shown
T5 sequence: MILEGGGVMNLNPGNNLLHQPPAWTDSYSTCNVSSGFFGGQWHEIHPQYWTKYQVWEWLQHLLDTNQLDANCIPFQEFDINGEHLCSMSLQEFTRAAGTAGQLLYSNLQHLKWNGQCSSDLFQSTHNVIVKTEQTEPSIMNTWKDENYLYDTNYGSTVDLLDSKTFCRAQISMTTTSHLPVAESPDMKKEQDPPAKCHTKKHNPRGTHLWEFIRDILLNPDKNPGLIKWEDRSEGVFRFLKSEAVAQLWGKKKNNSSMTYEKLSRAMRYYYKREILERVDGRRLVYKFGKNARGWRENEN
In short: as §1

SPI1 = SPI1 (Homo sapiens, UniProt P17947 1-270); conditions: protein: recombinant; tags: N-terminal GST; dsDNA, one strand shown
In short: as §1

SPIB = SPIB (Homo sapiens, UniProt Q01892 1-262); conditions: protein: recombinant; tags: N-terminal GST; dsDNA, one strand shown
Sequence of SPIB (Q01892 whole entry): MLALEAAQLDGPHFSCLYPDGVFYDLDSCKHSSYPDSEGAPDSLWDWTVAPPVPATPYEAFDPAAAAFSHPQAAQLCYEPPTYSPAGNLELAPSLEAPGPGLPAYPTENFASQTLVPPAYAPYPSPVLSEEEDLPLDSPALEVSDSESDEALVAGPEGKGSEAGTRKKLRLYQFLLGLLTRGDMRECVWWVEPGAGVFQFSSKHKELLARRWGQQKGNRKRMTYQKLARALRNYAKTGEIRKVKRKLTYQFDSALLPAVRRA
In short: as §1

ELK3 = biological target: T6, ELK3 (Homo sapiens, UniProt P41970 1-407); conditions: protein: recombinant; tags: N-terminal GST; dsDNA, one strand shown
T6 sequence: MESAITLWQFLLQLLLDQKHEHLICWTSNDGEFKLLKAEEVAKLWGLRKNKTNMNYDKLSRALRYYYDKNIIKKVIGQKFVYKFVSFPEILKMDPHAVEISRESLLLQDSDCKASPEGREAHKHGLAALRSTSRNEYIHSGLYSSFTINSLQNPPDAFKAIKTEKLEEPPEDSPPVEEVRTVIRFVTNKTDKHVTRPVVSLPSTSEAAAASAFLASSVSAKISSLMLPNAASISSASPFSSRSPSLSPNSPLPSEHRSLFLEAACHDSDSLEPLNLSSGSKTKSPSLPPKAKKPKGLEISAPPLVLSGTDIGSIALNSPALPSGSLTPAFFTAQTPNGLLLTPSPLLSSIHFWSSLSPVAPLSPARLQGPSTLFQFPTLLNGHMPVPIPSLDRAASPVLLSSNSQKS
In short: as §1

FEV = biological target: T7, FEV (Homo sapiens, UniProt Q99581 1-238); conditions: protein: recombinant; tags: N-terminal GST; dsDNA, one strand shown
T7 sequence: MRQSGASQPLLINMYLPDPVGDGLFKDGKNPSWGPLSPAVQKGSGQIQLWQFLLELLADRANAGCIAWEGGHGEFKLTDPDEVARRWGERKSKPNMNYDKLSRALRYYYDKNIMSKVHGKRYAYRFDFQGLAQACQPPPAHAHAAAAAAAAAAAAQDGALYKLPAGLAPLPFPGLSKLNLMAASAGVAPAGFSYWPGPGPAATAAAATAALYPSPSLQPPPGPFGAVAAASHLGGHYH
In short: as §1

ETV5 = ETV5 (Homo sapiens, UniProt P41161 1-510); conditions: protein: recombinant; tags: N-terminal GST; dsDNA, one strand shown
Sequence of ETV5 (P41161 whole entry): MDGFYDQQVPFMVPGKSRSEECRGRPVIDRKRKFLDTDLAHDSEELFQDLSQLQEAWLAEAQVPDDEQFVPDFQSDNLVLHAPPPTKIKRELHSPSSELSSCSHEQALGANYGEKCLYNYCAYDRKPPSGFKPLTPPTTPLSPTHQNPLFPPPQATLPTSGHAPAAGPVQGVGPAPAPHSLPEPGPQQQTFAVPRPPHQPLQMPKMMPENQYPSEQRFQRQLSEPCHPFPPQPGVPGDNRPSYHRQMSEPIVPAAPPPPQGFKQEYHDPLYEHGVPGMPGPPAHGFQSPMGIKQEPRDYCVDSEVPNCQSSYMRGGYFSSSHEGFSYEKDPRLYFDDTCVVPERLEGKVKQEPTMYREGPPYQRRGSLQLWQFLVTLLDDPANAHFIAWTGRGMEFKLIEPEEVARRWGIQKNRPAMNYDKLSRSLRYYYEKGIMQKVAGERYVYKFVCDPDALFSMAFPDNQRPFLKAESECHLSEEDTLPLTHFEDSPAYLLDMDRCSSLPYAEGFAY
In short: as §1

HSF1 = HSF1 (Homo sapiens, UniProt Q00613 1-529); conditions: protein: recombinant; tags: N-terminal GST; chain copies: 3; dsDNA, one strand shown
Sequence of HSF1 (Q00613 whole entry): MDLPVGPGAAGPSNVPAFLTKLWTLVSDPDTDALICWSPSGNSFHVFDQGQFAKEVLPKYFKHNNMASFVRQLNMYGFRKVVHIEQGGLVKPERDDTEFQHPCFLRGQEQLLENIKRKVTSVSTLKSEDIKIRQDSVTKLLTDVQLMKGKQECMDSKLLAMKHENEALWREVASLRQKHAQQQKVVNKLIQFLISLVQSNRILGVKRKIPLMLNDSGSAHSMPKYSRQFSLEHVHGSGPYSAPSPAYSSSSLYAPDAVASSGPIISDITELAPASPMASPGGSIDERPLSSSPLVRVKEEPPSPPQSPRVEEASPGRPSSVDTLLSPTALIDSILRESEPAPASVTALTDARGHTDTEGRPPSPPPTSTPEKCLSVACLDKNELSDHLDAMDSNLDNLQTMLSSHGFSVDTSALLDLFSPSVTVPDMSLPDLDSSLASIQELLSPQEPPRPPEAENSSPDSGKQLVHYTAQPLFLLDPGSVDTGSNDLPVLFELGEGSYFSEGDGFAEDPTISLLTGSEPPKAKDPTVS
In short: as §1

SPIC = biological target: T8, SPIC (Homo sapiens, UniProt Q8N5J4 1-248); conditions: protein: recombinant; tags: N-terminal GST; dsDNA, one strand shown
T8 sequence: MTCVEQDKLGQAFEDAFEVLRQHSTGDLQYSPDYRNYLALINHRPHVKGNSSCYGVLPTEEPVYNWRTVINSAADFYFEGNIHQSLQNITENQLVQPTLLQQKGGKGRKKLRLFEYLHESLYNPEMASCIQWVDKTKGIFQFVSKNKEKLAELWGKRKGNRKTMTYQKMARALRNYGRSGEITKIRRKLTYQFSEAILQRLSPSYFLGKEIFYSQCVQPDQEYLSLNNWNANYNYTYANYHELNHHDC
In short: as §1

ELF4 = ELF4 (Homo sapiens, UniProt Q99607 1-663); conditions: protein: recombinant; tags: N-terminal GST; dsDNA, one strand shown
Sequence of ELF4 (Q99607 whole entry): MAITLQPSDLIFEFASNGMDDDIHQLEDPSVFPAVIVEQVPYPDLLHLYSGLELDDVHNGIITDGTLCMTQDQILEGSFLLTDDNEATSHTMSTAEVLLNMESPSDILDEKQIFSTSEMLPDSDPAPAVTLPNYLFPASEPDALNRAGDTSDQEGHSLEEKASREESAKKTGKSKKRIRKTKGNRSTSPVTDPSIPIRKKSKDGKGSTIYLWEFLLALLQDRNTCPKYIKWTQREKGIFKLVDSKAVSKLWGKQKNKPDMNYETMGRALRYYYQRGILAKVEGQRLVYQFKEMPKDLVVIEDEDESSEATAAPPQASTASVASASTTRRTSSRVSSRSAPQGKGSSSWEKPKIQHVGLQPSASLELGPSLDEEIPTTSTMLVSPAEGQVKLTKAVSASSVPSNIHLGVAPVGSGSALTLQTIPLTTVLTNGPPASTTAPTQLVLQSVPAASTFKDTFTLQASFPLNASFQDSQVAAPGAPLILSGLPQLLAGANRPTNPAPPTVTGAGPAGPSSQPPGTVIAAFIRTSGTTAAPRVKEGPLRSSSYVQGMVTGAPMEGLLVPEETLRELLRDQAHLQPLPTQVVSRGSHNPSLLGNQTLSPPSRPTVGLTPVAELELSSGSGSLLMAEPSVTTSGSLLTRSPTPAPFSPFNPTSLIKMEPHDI
In short: as §1

ELK4 = biological target: T9, ELK4 (Homo sapiens, UniProt P28324-2 1-405); conditions: protein: recombinant; tags: N-terminal GST; dsDNA, one strand shown
T9 sequence: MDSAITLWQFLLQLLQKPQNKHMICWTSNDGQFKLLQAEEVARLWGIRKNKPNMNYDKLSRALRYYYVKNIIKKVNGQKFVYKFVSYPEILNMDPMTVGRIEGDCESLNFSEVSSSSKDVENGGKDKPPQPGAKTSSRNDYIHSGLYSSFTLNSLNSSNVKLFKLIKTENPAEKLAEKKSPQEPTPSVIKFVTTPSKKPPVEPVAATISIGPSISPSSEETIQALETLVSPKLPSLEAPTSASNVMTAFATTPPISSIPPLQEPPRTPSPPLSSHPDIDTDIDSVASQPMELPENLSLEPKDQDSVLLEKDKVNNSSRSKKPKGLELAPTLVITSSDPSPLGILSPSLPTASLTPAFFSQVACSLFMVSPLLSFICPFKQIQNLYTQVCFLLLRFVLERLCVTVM
In short: as §1

ETV2 = biological target: T10, ETV2 (Homo sapiens, UniProt O00321 1-342); conditions: protein: recombinant; tags: N-terminal GST; dsDNA, one strand shown
T10 sequence: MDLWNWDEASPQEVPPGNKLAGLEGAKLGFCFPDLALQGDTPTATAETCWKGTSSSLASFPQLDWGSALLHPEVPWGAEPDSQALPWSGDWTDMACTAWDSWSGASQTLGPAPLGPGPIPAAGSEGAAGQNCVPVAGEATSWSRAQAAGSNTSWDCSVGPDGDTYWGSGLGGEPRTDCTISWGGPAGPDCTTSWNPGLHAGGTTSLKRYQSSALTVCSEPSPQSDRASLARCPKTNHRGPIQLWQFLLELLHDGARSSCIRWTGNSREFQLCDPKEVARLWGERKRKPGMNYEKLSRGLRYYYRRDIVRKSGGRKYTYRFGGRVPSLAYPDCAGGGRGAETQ
In short: as §1

ELF3 = biological target: T11, ELF3 (Homo sapiens, UniProt P78545 1-371); conditions: protein: recombinant; tags: N-terminal GST; dsDNA, one strand shown
T11 sequence: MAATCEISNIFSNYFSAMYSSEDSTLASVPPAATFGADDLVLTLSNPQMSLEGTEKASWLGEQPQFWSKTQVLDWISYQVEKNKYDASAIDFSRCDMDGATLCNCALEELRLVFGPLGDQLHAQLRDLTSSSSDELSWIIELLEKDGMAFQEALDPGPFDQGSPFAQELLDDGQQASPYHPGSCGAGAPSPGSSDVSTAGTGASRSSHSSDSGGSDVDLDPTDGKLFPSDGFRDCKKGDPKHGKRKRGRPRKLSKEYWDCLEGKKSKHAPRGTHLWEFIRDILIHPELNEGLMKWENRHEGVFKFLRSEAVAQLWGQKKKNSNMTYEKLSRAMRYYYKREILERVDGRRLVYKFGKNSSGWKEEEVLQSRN
In short: as §1

CRX = CRX (Homo sapiens, UniProt O43186 1-299); conditions: protein: recombinant; tags: N-terminal GST; dsDNA, one strand shown
Sequence of CRX (O43186 whole entry): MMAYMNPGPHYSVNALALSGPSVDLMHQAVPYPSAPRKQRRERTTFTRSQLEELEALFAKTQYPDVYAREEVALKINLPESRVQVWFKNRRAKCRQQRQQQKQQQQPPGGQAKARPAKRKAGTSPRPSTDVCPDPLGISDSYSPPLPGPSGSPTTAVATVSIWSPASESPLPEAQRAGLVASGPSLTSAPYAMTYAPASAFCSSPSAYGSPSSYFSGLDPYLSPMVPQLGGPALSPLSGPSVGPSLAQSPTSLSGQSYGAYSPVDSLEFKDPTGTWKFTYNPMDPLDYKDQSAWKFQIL
In short: as §1

ETV1 = ETV1 (Homo sapiens, UniProt P50549 1-477); conditions: protein: recombinant; tags: N-terminal GST; dsDNA, one strand shown
Sequence of ETV1 (P50549 whole entry): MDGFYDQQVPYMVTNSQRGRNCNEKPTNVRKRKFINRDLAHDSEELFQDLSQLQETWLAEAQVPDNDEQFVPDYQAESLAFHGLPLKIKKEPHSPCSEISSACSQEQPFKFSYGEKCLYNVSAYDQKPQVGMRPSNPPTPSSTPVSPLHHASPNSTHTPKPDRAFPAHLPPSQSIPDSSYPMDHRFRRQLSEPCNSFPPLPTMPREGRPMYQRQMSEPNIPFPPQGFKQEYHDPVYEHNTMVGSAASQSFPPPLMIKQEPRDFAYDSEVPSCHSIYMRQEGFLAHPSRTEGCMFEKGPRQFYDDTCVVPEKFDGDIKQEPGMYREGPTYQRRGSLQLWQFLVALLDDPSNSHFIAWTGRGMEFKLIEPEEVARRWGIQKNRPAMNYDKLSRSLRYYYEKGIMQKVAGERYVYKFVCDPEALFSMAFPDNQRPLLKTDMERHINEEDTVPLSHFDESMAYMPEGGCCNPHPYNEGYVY
In short: as §1

Sequence: GCTGCT
- binding signal (FLI1): 1.32 fold enrichment (6-mer frequency, TF over GST control)
- binding signal (ELK1): 1.24 fold enrichment (6-mer frequency, TF over GST control)
- binding signal (GABPA): 1.24 fold enrichment (6-mer frequency, TF over GST control)
- binding signal (ERG): 1.29 fold enrichment (6-mer frequency, TF over GST control)
- binding signal (ELF1): 1.41 fold enrichment (6-mer frequency, TF over GST control)
- binding signal (EHF): 1.34 fold enrichment (6-mer frequency, TF over GST control)
- binding signal (SPI1): 1.19 fold enrichment (6-mer frequency, TF over GST control)
- binding signal (SPIB): 1.29 fold enrichment (6-mer frequency, TF over GST control)
- binding signal (ELK3): 1.27 fold enrichment (6-mer frequency, TF over GST control)
- binding signal (FEV): 1.27 fold enrichment (6-mer frequency, TF over GST control)
- binding signal (ETV5): 1.25 fold enrichment (6-mer frequency, TF over GST control)
- binding signal (HSF1): 1.13 fold enrichment (6-mer frequency, TF over GST control)
- binding signal (SPIC): 1.5 fold enrichment (6-mer frequency, TF over GST control)
- binding signal (ELF4): 1.29 fold enrichment (6-mer frequency, TF over GST control)
- binding signal (ELK4): 1.36 fold enrichment (6-mer frequency, TF over GST control)
- binding signal (ETV2): 1.25 fold enrichment (6-mer frequency, TF over GST control)
- binding signal (ELF3): 1.37 fold enrichment (6-mer frequency, TF over GST control)
- binding signal (CRX): 1.27 fold enrichment (6-mer frequency, TF over GST control)
- binding signal (ETV1): 1.42 fold enrichment (6-mer frequency, TF over GST control)
